From PubChem BioAssay AID651599 (National Center for Advancing Translational Sciences (NCATS), 2012)
Records with an inconclusive call do not appear. Calls of active or inactive are those of the source. Calls follow the shape of the dose curve; as a rule, active = well fitted inhibition curve with a large enough effect; inconclusive = small, poorly fitted or top-dose-only effect; inactive = no such curve, though single readings can be large or run the other way.

target: Tumor susceptibility gene 101 protein (Homo sapiens) (UniProt Q99816); test: qHTS Assay for Iinhibitors of HIV-1 Budding by Blocking the Interaction of PTAP/TSG101: Hit Validation in TR assay; conditions: Tsg101 binding domain + Texas Red-labeled PTAP peptide, fluorescence polarization, 20 min; series mostly up to 57.5 µM; activity change, negative = inhibition: at the top concentration
Summary of the method: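 Fluorescence polarization: Tsg101 binding domain (10 uM final) with Texas Red-labelled PTAP peptide (50 nM final) in HEPES pH 7.5, 0.15 M NaCl, Tween 20, EDTA, TCEP; 20 min binding at room temperature after compound addition.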
% is scaled to controls: 0 for no effect and ±100 for the full control effect; potency is read from the fitted curve at half-maximal effect.

Tumor susceptibility gene 101 protein (Homo sapiens), sequence (Q99816 whole entry, looked up, the tested form may be a part): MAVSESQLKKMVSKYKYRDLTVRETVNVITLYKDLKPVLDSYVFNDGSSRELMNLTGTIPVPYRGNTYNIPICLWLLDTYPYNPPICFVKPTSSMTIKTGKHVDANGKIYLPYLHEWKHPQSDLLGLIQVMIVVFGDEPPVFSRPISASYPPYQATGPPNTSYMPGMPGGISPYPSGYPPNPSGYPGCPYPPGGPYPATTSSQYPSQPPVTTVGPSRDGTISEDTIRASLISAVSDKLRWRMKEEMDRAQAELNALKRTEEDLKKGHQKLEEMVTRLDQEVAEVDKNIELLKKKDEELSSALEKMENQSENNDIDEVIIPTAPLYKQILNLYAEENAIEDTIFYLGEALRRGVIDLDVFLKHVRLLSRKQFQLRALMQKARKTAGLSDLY

Activity change, negative = inhibition, inactive:
Cc1ccc[n+](-c2nc([O-])sc2/C=N/Nc2ccc([N+](=O)[O-])cc2)c1 11.8%
CCOC(=O)/C(C#N)=C(C)/C=C1\Sc2ccccc2N1CC 23.7%
CCOC(=O)c1ccc(NC(=O)CSc2nc(-c3cccs3)cc(C(F)(F)F)c2C#N)cc1 -13.1%
CCCCCCn1c(=O)[nH]c2nc3cc(N)c(C)cc3nc2c1=O -3.8%
O=c1c(-c2cc3ccccc3o2)[n+]([O-])c2ccccc2n1OCc1ccccn1 202%
CCN(CC)C1=CC2=CC(=C(C#N)C#N)CCC2CC1 (centres undefined) 5.9%
Nc1ccc(-c2c3ccc(=O)cc-3oc3cc(O)ccc23)c(C(=O)O)c1 -14.5%
Cn1cc(/C=C2\SC(=S)N(NC(=O)c3cccc(Cl)c3)C2=O)c2ccccc21 -95.2%
Cc1c2ccccc2nc2c(F)c(NC(C)C)c(F)c(F)c12 60.3%
CN(C)CCCN1C(=O)c2cccc3c(Br)ccc(c23)C1=O 57.8%
Cc1oc2cc(O)ccc2c(=O)c1-c1nncn1-c1ccccc1 27.5%
CCn1cc(C=C2C(=O)c3ccccc3C2=O)c2ccccc21 -10.3%
CC1CCCN(Cc2c(O)ccc3c2O/C(=C\c2ccco2)C3=O)C1 (centres undefined) 9.15%
COc1ccc(OC)c(/C=C2\N=C(c3ccccc3)OC2=O)c1 -9.86%
CSC1=NSC2=NC(=O)/C(=C/c3coc4ccccc4c3=O)C(=N)N12 -61.3%
O=C(CCN1C(=O)/C(=C/c2ccco2)SC1=S)Nc1ccc(O)cc1C(=O)O -21.6%
Cc1cccc(N=Nc2c(O)[nH]c3ccc(F)cc23)c1 -2.4%
ClCc1nc2ccccc2n1Cc1ccccc1 2.36%
O=C(N/N=C/c1ccccc1Cl)c1[nH]c2ccc(Br)cc2c1-c1ccccc1 -8.23%
OCCN(CCO)c1nc(N2CCCCC2)c2nc(N(CCO)CCO)nc(N3CCCCC3)c2n1 -8.97%
O=C1C=CC(=O)c2c(O)c(CO)c(CO)c(O)c21 -27.2%
COc1ccc(-n2nc(C(=O)Nc3ccc(OC)c(OC)c3)c3c4ccccc4n(C)c3c2=O)cc1 -9.28%
Cc1cc(C)n2nc3nc4c(cc3c2n1)CCCC4 -6.13%
O=C1/C(=C/c2ccco2)Oc2c1ccc(O)c2CN1CCCCC1 -10.8%
O=C(CCl)N1c2ccccc2Oc2ccc3ccccc3c21 -7.01%
CC1(C)CC(=O)C2=C(C1)OC(N)=C(C#N)[C@@H]2c1ccccc1[N+](=O)[O-] -8.7%
CCN(CC)c1ccc2cc(S(=O)(=O)c3ccc(Cl)cc3)c(=O)oc2c1 -14.2%
Nc1ccc2nc3c(=O)[nH]c(=S)[nH]c3nc2c1 -13%
Cc1ccc(OC(=O)c2ccc3nc(C)sc3c2)cc1 21%
CC1CCCN(c2nc3ccccc3nc2C(C#N)S(=O)(=O)c2ccccc2)C1 (centres undefined) 14.5%
COc1ccccc1Nc1nc2ccc(C)cc2cc1C#N -8.34%
COc1cccc(/C(O)=C/c2nc3ccc(C(=O)NCCc4ccc(Cl)cc4)cc3[nH]c2=O)c1 1.36%
Brc1ccc(C2=CC(c3cccs3)n3ncnc3N2)cc1 (centres undefined) 8.36%
Cc1cccc(-n2c(O)c(C=Nc3ccc4c(c3)OCO4)c3ccccc3c2=O)n1 -17.9%
Fc1ccc(C2=CC(c3ccco3)n3ncnc3N2)cc1 (centres undefined) -25.3%
Cc1ccc(C2C=C(c3ccc(Cl)cc3)Nc3nc(NS(=O)(=O)c4ccccc4)nn32)cc1 (centres undefined) 17.1%
CC1CC(C)CN(C(=O)c2ccc3c(c2NCCO)C(=O)c2ccccc2C3=O)C1 (centres undefined) -24.3%
CCCCOC(=O)c1ccc(NC(=O)/C(C#N)=C/c2ccc(-c3ccccc3)o2)cc1 -17.3%

Potency, active:
Cc1ccccc1N1C(=O)c2cccc3c(N(C)CCO)ccc(c23)C1=O 32.6 µM
